# The list is not random: actives were taken first. Their share in the collection is about 1.7%.
# GALR2 ag: GALR2 (human) receptor agonism | AID 803 | 0.48% of 140,000 active | activation, % (test concentration not listed) | GALR2-expressing cells, agonist activation read-out | O43603; in the data active means activation above about 5%, passing the limit was not always enough;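 further: 0% = vehicle buffer wells and 100% = reference agonist at full effect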
# GALR2 antag: GALR2 (human) receptor antagonism | inhibition, % at 4 µM | AID 828 | 0.39% of 140,000 active | GALR2-expressing cells, antagonist mode | O43603;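 further: cells stimulated with galanin 1-16 at roughly its EC80; 0% = agonist challenge control and 100% = basal control without agonist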
# MRP resist rev: reverses drug resistance mediated by MRP; H69AR cells + 2 uM doxorubicin, CellTiter-Glo, 72 h; differential viability (reversal), % at 10 µM; 0.04% of 85,000 active; AID 602;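 active means viability drop by adding the cancer drug above about 55%, with treated viability meeting a 40% cutoff, limit read from the data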;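 further: viability without doxorubicin minus viability with 2 µM doxorubicin for each compound; larger differential means the compound sensitizes cells more to doxorubicin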
# S1P2 antag: blocks the human S1P2 receptor; cell-based S1P2 antagonist assay, inhibition at 5 uM; O95136; 0.21% of 97,000 active; inhibition, % at 5 µM; in the data active means inhibition above about 45%;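 further: CRE beta-lactamase reporter cells expressing human S1P2 stimulated with S1P; 0% = agonist at EC80 alone and 100% = agonist plus reference antagonist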
# Target sequence (O95136 whole entry, looked up): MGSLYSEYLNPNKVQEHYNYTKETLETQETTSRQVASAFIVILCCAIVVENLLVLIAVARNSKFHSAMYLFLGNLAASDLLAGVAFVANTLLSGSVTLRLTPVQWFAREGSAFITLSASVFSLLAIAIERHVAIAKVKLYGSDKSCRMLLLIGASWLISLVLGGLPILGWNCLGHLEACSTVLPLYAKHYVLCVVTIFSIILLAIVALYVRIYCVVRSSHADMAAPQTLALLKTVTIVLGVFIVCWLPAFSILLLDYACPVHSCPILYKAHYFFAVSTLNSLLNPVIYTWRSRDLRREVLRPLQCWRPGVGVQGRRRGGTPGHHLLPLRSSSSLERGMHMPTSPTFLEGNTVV
# S1P2 agonist: activates the human S1P2 receptor; O95136; S1P2-expressing cell line, agonist reporter read-out; activation, % at 4.5 µM; 0.46% of 97,000 active; in the data active means activation above about 16%;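 further: 0% = vehicle low control and 100% = maximal reference agonist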
# MRP-1 activ: MRP-1 activation | H69AR cells + doxorubicin, viability rescue, CellTiter-Glo | viability increase, % at 10 µM | 0.61% of 140,000 active | AID 799;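 active means viability gain under doxorubicin at or above a set limit, the compound median plus 3 SD, cut at about 4.7% in these data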;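 further: MRP-1 overexpressing cells given doxorubicin 25 µM after compound pretreatment; 18-22 h compound pretreatment then 72 h with doxorubicin before readout; 0% = doxorubicin-only wells and 100% = vehicle-treated cells without doxorubicin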
# GALR2 ant conf: confirmation of human galanin receptor 2 (GALR2) antagonists. shares compounds with GALR2 antag. GALR2-expressing cells, antagonist mode, inhibition. inhibition, % at 4 µM. 60% of 480 active. AID 866;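 further: cells stimulated with galanin at about its EC80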
# BLA inhib ctr: beta-lactamase inhibition, GALR2 counterscreen | shares compounds with GALR2 antag | CHO NFAT-BLA reporter, beta-lactamase FRET, thapsigargin-stimulated | inhibition, % at 4.2 µM | 36% of 480 active;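 active means inhibition above the mean inhibition across tested compounds plus 3 SD, cut at about 27% in these data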;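 further: 0% = 500 nM thapsigargin stimulated wells and 100% = unstimulated BSA only wells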
# * marks the source's active call; other numbers are inactive results; · = not tested or not shown. Unless noted, no stated cut-off is given here; in the data, active means inhibition above about 27%; inactive means the rest.
SMILES,GALR2 ag,GALR2 antag,MRP resist rev,S1P2 antag,S1P2 agonist,MRP-1 activ,GALR2 ant conf,BLA inhib ctr
C=CCOc1ccc(C=Nc2ccc(Cl)cc2)c(O)c1,-1.6,9.9,·,·,·,-0.8,·,·
COc1ccc(Nc2cnn(-c3nc4ccccc4s3)c(=O)c2Cl)cc1,0.2,44.3*,·,·,·,-4.9,52.2*,58.3*
Cc1ccc(NC2=Nc3ccccc3N3C2=Nc2c(c(C)nn2-c2ccccc2)C3c2ccc(O)c(O)c2)cc1 (configuration not stated),3.8,57.5*,-37.7,76.6*,-8.7,-6.2,51.1*,69.0*
C=CCOc1ccc(/C=N/NC(=O)C(=O)Nc2ccccn2)cc1OC,-1.1,-9.9,·,·,·,-2.8,·,·
O=C1CCC/C(=N\NC(=O)c2ccc(COc3cccc4cccnc34)cc2)C1,-0.4,1.4,·,·,·,-1.8,·,·
CCCCC(=O)/C=C/n1c(=S)oc2ccccc21,0.6,-7.9,·,·,·,-5.4,·,·
CC(C)(C)c1ccc(/C=C/C(=O)Nc2nncs2)cc1,-1.3,8.4,·,·,·,3.1,·,·
Oc1ccccc1/C=N/Nc1ccccc1,-1.2,29.5*,·,·,·,-3.0,37.8*,12.9
COc1ccccc1/C=C(/CC(=O)NCc1ccc2c(c1)OCO2)c1nc2ccccc2s1,-1.9,17.4,·,·,·,-4.2,·,·
CCOc1ccc(C(=O)CC(=O)C(=O)NCCc2ccc(OC)c(OC)c2)cc1,-0.5,-5.7,·,·,·,-3.2,·,·
Cc1[nH]c2ccccc2c1/C=C(\C#N)C(=O)NCc1ccccc1,0.1,32.5*,·,·,·,-1.2,21.8,4.5
O=C(N/N=C/c1ccccn1)c1cc(-c2cccc3ccccc23)n[nH]1,-0.1,5.8,·,·,·,0.4,·,·
CCN(CC)S(=O)(=O)c1ccc(Cl)c(C(=O)Nc2ccc(Cl)cc2[N+](=O)[O-])c1,-1.8,28.4*,·,·,·,-2.6,19.7,11.8
COC(=O)/C(=C1/Oc2cc(C)oc(=O)c2S1)C(F)(F)F,-1.6,61.1*,·,·,·,-3.5,66.5*,51.2*
Cc1cc(C)c(S(=O)(=O)NCc2ccncc2)c(C)c1,0.7,31.3*,16.5,47.1*,-4.5,-0.9,35.1*,9.1
CCc1c(C)nc2ncnn2c1NCCc1ccc(OC)cc1,-1.8,32.0*,-63.1,26.6,-9.6,-3.3,35.4*,10.2
O=C(Cn1ncc(Cl)c(Cl)c1=O)NCC1CCCCC1,0.6,46.7*,·,·,·,-5.5,33.4*,18.0
Cn1c(=O)c(NCCc2ccccc2)c2c3c(cccc31)C(=O)c1ccccc1-2,0.7,40.4*,63.7*,28.5,-4.0,-3.6,38.3*,41.9*
COc1cc(NC(=S)NC(=O)c2ccccc2F)ccc1NC(=O)c1ccco1,-1.1,-10.7,·,·,·,-2.6,·,·
COc1cc(-c2nc(-c3cccc(C)c3)no2)cc(OC)c1OC,-2.4,-9.2,-2.8,-8.8,3.9,0.7,·,·
COc1cc(C(=O)ON=C2C=C(C)C(=O)C(C)=C2)cc(OC)c1OC,-0.8,-10.3,·,·,·,-3.1,·,·
CC(C)CN(CC(C)C)C(=O)CS(=O)(=O)Cc1ccccc1,-0.7,4.6,17.9,-3.3,-1.7,0.2,·,·
COc1ccc(OC)c(S(=O)(=O)N2CCCCCC2)c1,-1.8,28.1*,18.1,·,·,-1.6,1.5,0.1
O=C(Cn1ncc(Cl)c(Cl)c1=O)c1ccc(Cl)cc1,-1.2,22.3,-0.6,43.1,-6.5,-7.2,·,·
CCOC(=O)c1cc(-c2ccccc2)sc1NC(=O)C(C)OC(=O)c1cccnc1Cl (configuration not stated),-0.3,-13.3,·,·,·,-0.9,·,·
SMILES,GALR2 ag,GALR2 antag,MRP resist rev,S1P2 antag,S1P2 agonist,MRP-1 activ,GALR2 ant conf,BLA inhib ctr
CCOc1ccc(-c2nnc3n2N=C(c2ccc(OC)cc2)CS3)cc1,-1.7,-1.4,-17.1,-25.1,2.3,-2.8,·,·
O=c1[nH][nH]c(-c2ccccc2)c1C=Nc1cccc(Cl)c1,-1.6,0.4,·,24.9,-1.7,-0.2,·,·
CCCCNS(=O)(=O)c1ccc(S(=O)(=O)NCc2ccncc2)cc1,-1.7,27.4*,-1.5,19.1,-3.7,-1.9,19.7,13.1
CCCOc1cc(N(CC)CC)ccc1/C=C(/C#N)c1nc2ccc(C)cc2[nH]1,-2.9,25.1,·,0.8,-0.2,-3.9,·,·
Nc1c(C(=O)Nc2nccs2)sc2nc(-c3cccs3)cc(C(F)(F)F)c12,-1.0,47.1*,·,19.2,-6.9,-5.2,26.8,15.4
CCN(CC)c1ccc(/C=C2/SC(=O)N(C(C)C)C2=O)o1,2.5,45.0*,·,·,·,-5.2,3.1,5.2
CC(=O)c1c(C)[nH]c(C(=O)COc2cc(C)ccc2C(C)C)c1C,-1.7,32.6*,2.8,65.6*,-1.3,-1.9,49.7*,18.5
O=C(CCn1cnc2ccccc2c1=O)Nc1ccc(Cl)c(Cl)c1,-1.6,0.6,-5.5,-99.6,-6.6,-1.0,·,·
N#Cc1c(-c2ccc(Br)cc2)cc(-c2cccnc2)nc1N,3.4,7.2,·,·,·,-1.3,·,·
O=C1CC(N2CCCCC2)C(=O)N1c1ccccc1 (configuration not stated),-0.9,15.4,-0.8,-1.8,-9.0,0.2,·,·
Cc1nc2nc(-c3cccs3)cn2nc1C,-1.1,28.4*,14.5,38.8,-12.8,-0.1,31.3*,34.5*
O=S(=O)(Nc1cc(Sc2cccc3cccnc23)c(O)c2ccccc12)c1ccc(F)cc1,-2.3,33.6*,·,·,·,-5.5,26.8,17.1
Cc1ccc(S(=O)(=O)N2CCCCC2)cc1NS(=O)(=O)c1cccc(C(=O)O)c1,-1.3,-15.3,·,·,·,-1.1,·,·
Cc1ccc(NS(=O)(=O)c2ccc(CCC(=O)NC3CC3)cc2)cc1,-4.0,28.1*,-1.6,-4.0,-2.7,0.0,10.0,11.5
O=C(Nc1cccc(F)c1)c1sc(Cl)nc1-c1ccccc1,-1.5,27.3*,·,·,·,-3.8,13.5,11.1
CN(C(=S)NC1CCCCC1)C1(c2ccccc2Cl)CCCCC1=O (configuration not stated),-0.2,27.4*,·,·,·,-3.2,33.7*,8.3
O=C(Nc1ccc(S(=O)(=O)N2CCOCC2)cc1)c1ccc(CN2CCc3ccccc3C2)cc1,-2.0,28.4*,·,84.6*,-6.5,-4.3,45.8*,18.1
